# Measured values: PubChem BioAssay (NCATS)
# Where “and” joins values, the source holds several entries; their conditions need not be identical. Identical values can stand only once. Records with an inconclusive call do not appear. A call without a number means that no potency is given here. Calls of active or inactive are those of the source. The call rests on the fitted dose curve; in most records, active means well fitted inhibition curve with a large enough effect; inconclusive means small, poorly fitted or top-dose-only effect; inactive means flat fitted curve, though single readings scatter.
# Assays:
# HaCat [1] = test: Cytotoxic Profiling of Annotated Libraries Using Quantitative High-Throughput Screening (AID 1296008); conditions: Five cell lines viability, CellTiter-Glo ATP luminescence, 48-72 h; max response: hits give low values
# Summary of the method: (§1)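 Compounds were pin-transferred onto cells and incubated 48 or 72 hr at 37 degree Celsius, 95% humidity. CellTiter-Glo was added, plates sat 10 min at room temperature, then ATP-coupled luminescence was imaged as the viability read-out.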
# NIH3T3 = test: as above; conditions: Five cell lines viability, CellTiter-Glo ATP luminescence, 48-72 h; max response: hits give low values
# Summary of the method: as §1
# HEK293T = test: qHTS assay to identify novel small-molecules to repurpose for Merkel cell carcinoma treatment (AID 1296009); conditions: MCC and control cell lines, CellTiter-Glo viability, 72 h; at 44.8 µM (top of the series)
# Summary of the method: (§2)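 Viability readout: ATP luminescence (CellTiter-Glo) after 72 hr drug exposure at 37 degree celsius. Dose-response format was 8 points for NPC and 11 points for MIPE; data normalized to in-plate controls.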
# MCC-13 = test: as above; conditions: MCC and control cell lines, CellTiter-Glo viability, 72 h; series mostly up to 46 µM
# Summary of the method: as §2
# MCC-26 = test: as above; conditions: MCC and control cell lines, CellTiter-Glo viability, 72 h; series mostly up to 46 µM
# Summary of the method: as §2
# MKL-1 = test: as above; conditions: MCC and control cell lines, CellTiter-Glo viability, 72 h; series mostly up to 46 µM
# Summary of the method: as §2
# MKL-2 = test: as above; conditions: MCC and control cell lines, CellTiter-Glo viability, 72 h; series mostly up to 46 µM
# Summary of the method: as §2
# HACAT [2] = test: as above; conditions: MCC and control cell lines, CellTiter-Glo viability, 72 h; at 44.8 µM (top of the series) unless noted
# Summary of the method: as §2
# KB-3-1 = test: Cytotoxic Profiling of Annotated Libraries Using Quantitative High-Throughput Screening (AID 1296008); conditions: Five cell lines viability, CellTiter-Glo ATP luminescence, 48-72 h; max response: hits give low values
# Summary of the method: as §1
# CRL-7250 = normal cell line; test: qHTS assay to identify novel small-molecules to repurpose for Merkel cell carcinoma treatment (AID 1296009); conditions: MCC and control cell lines, CellTiter-Glo viability, 72 h; at 44.8 µM (top of the series) unless noted
# Summary of the method: as §2
# Further: nearly all actives have a fitted effect of over 60% in size.
# Potency means the concentration at half of the fitted maximal effect.
compound,measurement,setting,value
O=C(CCCCl)c1ccc(F)cc1,max response,HaCat [1],4.12% (inactive)
same,max response,NIH3T3,-0.659% (inactive)
same,outcome,HEK293T,inactive
same,Potency,MCC-13,inactive
same,Potency,MCC-26,inactive
same,Potency,MKL-1,inactive
same,Potency,MKL-2,inactive
COc1cc(CC#N)cc(OC)c1OC,outcome,HaCat [1],inactive
same,max response,NIH3T3,-3.69% (inactive)
same,outcome,HACAT [2],inactive
same,Potency,MCC-13,inactive
same,Potency,MCC-26,inactive
same,Potency,MKL-1,inactive
same,Potency,MKL-2,inactive
Sc1ccccc1Cl,max response,HaCat [1],-3.98% (inactive)
same,max response,NIH3T3,2.05% (inactive)
same,Potency,MCC-13,inactive
same,Potency,MCC-26,inactive
same,Potency,MKL-1,inactive
same,Potency,MKL-2,inactive
COc1cc(C[C@@H](C)N)c(OC)cc1C,max response,KB-3-1,-10.2% (inactive)
same,max response,NIH3T3,-23.9% (inactive)
same,Potency,MCC-13,inactive
same,Potency,MCC-26,inactive
same,Potency,MKL-1,inactive
same,Potency,MKL-2,inactive
Cc1nnc2n1-c1sc(CCC(=O)N3CCOCC3)cc1C(c1ccccc1Cl)=NC2,max response,KB-3-1,-14.1% (inactive) and 0.342% (inactive)
same,max response,NIH3T3,2.45% (inactive)
same,outcome,CRL-7250,inactive
same,outcome,HEK293T,inactive
same,Potency,MCC-13,inactive
same,Potency,MCC-26,inactive
same,Potency,MKL-1,inactive
same,Potency,MKL-2,inactive
CC(CC(C(N)=O)(c1ccccc1)c1ccccc1)N(C)C (stereo not drawn),max response,HaCat [1],-10.9% (inactive)
same,outcome,NIH3T3,inactive
same,outcome,HEK293T,inactive
same,Potency,MCC-13,inactive
same,Potency,MCC-26,inactive
same,Potency,MKL-1,inactive
same,Potency,MKL-2,inactive
CC(C(O)c1ccccc1)N(C)C/C=C/c1ccccc1 (stereo not drawn),outcome,HaCat [1],inactive
same,max response,NIH3T3,2.21% (inactive)
same,outcome,HACAT [2],inactive
same,Potency,MCC-13,inactive
same,Potency,MCC-26,inactive
same,Potency,MKL-1,inactive
same,Potency,MKL-2,inactive
O=C(N[C@H]1N=C(c2ccccc2F)c2cccc3c2N(CC3)C1=O)c1cc2ccccc2[nH]1,outcome,KB-3-1,inactive
same,max response,NIH3T3,-0.0973% (inactive)
same,Potency,MCC-13,inactive
same,Potency,MCC-26,inactive
same,Potency,MKL-1,inactive
same,Potency,MKL-2,inactive
O=C(CCl)c1ccc(Cl)cc1Cl,outcome,HaCat [1],inactive
same,max response,NIH3T3,-36.1% (inactive)
same,outcome,HACAT [2],inactive
same,Potency,MCC-13,inactive
same,Potency,MCC-26,inactive
CCCCCCCCCCCC[N+](C)(C)CCOc1ccccc1,Potency,HaCat [1],16.8 µM (active)
same,Potency,MCC-26,23.7 µM (active)
same,Potency,MKL-1,2.66 µM (active)
same,Potency,MKL-2,1.06 µM (active)
CC1Sc2c(C(=O)O)c(=O)c3cc(F)c(N4CCNCC4)cc3n21 (stereo not drawn),max response,HaCat [1],0.258% (inactive)
same,outcome,NIH3T3,inactive
same,Potency,MCC-13,inactive
same,Potency,MCC-26,inactive
same,Potency,MKL-1,inactive
same,Potency,MKL-2,inactive
CC#C[C@]1(O)CC[C@H]2[C@@H]3C[C@H](C)C4=CC(=O)CC[C@]4(C)[C@H]3CC[C@@]21C,outcome,HaCat [1],inactive
same,outcome,HACAT [2],inactive
same,Potency,MCC-13,inactive
same,Potency,MCC-26,inactive
same,Potency,MKL-1,inactive
CN(C)C(=S)SSC(=S)N(C)C,max response,KB-3-1,-0.0008% (inactive)
same,Potency,NIH3T3,0.422 µM (active)
same,Potency,MCC-26,0.299 µM (active)
same,Potency,MKL-1,0.596 µM (active)
same,Potency,MKL-2,0.596 µM (active)
COc1ccc2c(C(=O)c3ccc(Cl)cc3)c(C)n(CC(=O)O)c2c1,outcome,KB-3-1,inactive
same,max response,NIH3T3,-34.1% (inactive)
C[C@@H]1O[C@@H](O[C@@H]2C=C3CC[C@@H]4[C@H](CC[C@]5(C)[C@@H](c6ccc(=O)oc6)CC[C@]45O)[C@@]3(C)CC2)[C@H](O)[C@H](O)[C@H]1O,Potency,HaCat [1],0.0422 µM (active)
same,Potency,MCC-13,0.0033 µM (active)
same,Potency,MKL-1,0.0094 µM (active)
same,Potency,MKL-2,0.0084 µM (active)
CCOC(=O)C1(c2ccccc2)CCN(CCc2ccc(N)cc2)CC1,max response,HaCat [1],-21.6% (inactive)
same,max response,NIH3T3,2.24% (inactive)
same,Potency,MCC-13,inactive
same,Potency,MCC-26,inactive
same,Potency,MKL-1,inactive
same,Potency,MKL-2,inactive
C1CN2CCC1CC2,outcome,HaCat [1],inactive
same,outcome,NIH3T3,inactive
same,outcome,HACAT [2],inactive
same,Potency,MCC-13,inactive
same,Potency,MCC-26,inactive
same,Potency,MKL-1,inactive
same,Potency,MKL-2,inactive
C[C@]12Cc3nonc3C[C@@H]1CC[C@@H]1[C@@H]2CC[C@@]2(C)[C@H]1CC[C@]2(C)O,outcome,HaCat [1],inactive
same,max response,NIH3T3,-6.95% (inactive)
same,outcome,HACAT [2],inactive
same,Potency,MCC-13,inactive
same,Potency,MCC-26,inactive
CCCC(C)C1(CC)C(=O)N=C(S)NC1=O (stereo not drawn),max response,HaCat [1],-26.2% (inactive)
same,max response,NIH3T3,-2.94% (inactive)
same,outcome,HEK293T,inactive
same,Potency,MCC-13,inactive
same,Potency,MCC-26,inactive
same,Potency,MKL-1,inactive
same,Potency,MKL-2,inactive
CCS(=O)(=O)C(C)(C)S(=O)(=O)CC,max response,KB-3-1,3.51% (inactive)
same,max response,NIH3T3,-2.98% (inactive)
same,Potency,MCC-13,inactive
same,Potency,MCC-26,inactive
same,Potency,MKL-1,inactive
same,Potency,MKL-2,inactive
CCNc1nc(Cl)nc(NCC)n1,max response,KB-3-1,-15.4% (inactive)
same,max response,NIH3T3,-12.6% (inactive)
same,Potency,MCC-13,inactive
same,Potency,MCC-26,inactive
same,Potency,MKL-1,inactive
same,Potency,MKL-2,inactive
ClCCCN1CCN(c2cccc(Cl)c2)CC1,outcome,HaCat [1],inactive
same,outcome,NIH3T3,inactive
same,outcome,HACAT [2],inactive
same,outcome,HEK293T,inactive
same,Potency,MCC-13,inactive
same,Potency,MCC-26,inactive
same,Potency,MKL-1,inactive
same,Potency,MKL-2,inactive
CCC(=O)C(CCN(C)C)(c1ccccc1)c1ccccc1,max response,HaCat [1],-17.8% (inactive)
same,max response,NIH3T3,2.72% (inactive)
same,Potency,MCC-13,inactive
same,Potency,MCC-26,inactive
same,Potency,MKL-1,inactive
Cc1ccc([N+](=O)[O-])[c]2c1[O][Hg]2,Potency,HaCat [1],6.68 µM (active)
same,Potency,NIH3T3,4.22 µM (active)
same,Potency,MCC-13,2.11 µM (active)
same,Potency,MCC-26,1.88 µM (active)
same,Potency,MKL-1,0.133 µM (active)
same,Potency,MKL-2,0.0422 µM (active)
CCN1CCCC1CNC(=O)C(O)(c1ccccc1)c1ccccc1 (stereo not drawn),max response,HaCat [1],-7.18% (inactive)
same,outcome,NIH3T3,inactive
same,outcome,HEK293T,inactive
same,Potency,MCC-13,inactive
same,Potency,MCC-26,inactive
same,Potency,MKL-1,inactive
same,Potency,MKL-2,inactive
